Reference: PubChem BioAssay (EPA / NIEHS)
Results filed as inconclusive are left out. Activity calls are given as the source filed them. How the source made its calls: active means hit-call score of the fitted dose curve at least 0.9, where 1 is the maximum; inconclusive means response in the unintended direction; inactive means score below 0.9.

Assay: TOX21_p53_BLA_p5_viability: Viability Assessment in the Tox21 HCT-116 p53 Agonism Beta-lactamase Assay, Phase 5 (AID 2283600)
Description: TOX21_p53_BLA_p5 is a cell-based, single-readout assay that uses HCT116, a human intestinal cell line, […] in a 1536-well plate.TOX21_p53_BLA_p5_viability is an assay readout measuring cellular ATP content and detected with CellTiter-Glo Luciferase-coupled ATP quantitation.TOX21_p53_BLA_p5_viability used a type of viability reporter where loss-of-signal activity can be used to understand changes in the cell viability. Furthermore, this assay endpoint can be referred to as a secondary readout, because this assay has produced multiple assay endpoints where this one serves a viability function. To generalize the intended target to other relatable targets, this assay endpoint is annotated to the cell cycle intended target family, where the subfamily is cytotoxicity.
Thawing Method: Place 14 mL of pre-warmed thaw medium into a 15 mL of conical tub. Remove the vial of cells to be thawed from liquid nitrogen and thaw rapidly by placing at 37C in a water bath with gentle agitation for 1-2 minutes. Decontaminate the vial by wiping with 70% ethanol before opening in a biological safety cabinet. Transfer the vial contents drop-wise into 14 mL of thaw medium in a sterile 15-mL conical tub. Centrifuge cells at 900 rpm for 4 minutes and resuspend in thaw medium. Transfer contents to the T75 tissue culture flask containing Thaw Medium and place flask in a humidified 37C/5% CO2 incubator. Switch to growth medium at first passage.Propagation Method: Aspirate medium, rinse once in DPBS, add 0.25% Trypsin/EDTA and swirl to coat the cell evenly. Add an equal volume of Growth Medium to inactivate Trypsin after 2-3 minutes incubation at 37C. Centrifuge cells at 900 rpm for 4 minutes and resuspend in growth medium. Cell should be passage or fed at least twice a week.Assay Protocol: Harvest cells from culture in growth medium and resuspend in assay medium. 2.2 Dispense 4000 cells/5 uL/well into 1536-well black/clear bottom plates using a Multidrop dispenser. After the cells were incubated at 37C for 5 hours, 23 nL of compounds dissolved in DMSO were transferred to the assay plate by a PinTool resulting in a 217-fold dilution. Incubate the plates for 16 hours at 37C, 5% CO2. Add 1 uL of 6X LiveBLAzer FRET B/G (CCF4-AM) Substrate Mixture to each well using a BioRAPTR dispenser and incubate the plates at room temperature for 2 hours. Measure fluorescence intensity at 460 and 530 nm emission and 405 nm excitation by an Envision detector. Data is expressed as the ratio of 460nm/530nm emissions. Add 4 uL of Cell-titer Glo to each well using BioRAPTR and incubate the plates at room temperature for […]. For cell viability readout that measures cytotoxicity, 4 ul/well of CellTiter-Glo reagent was added into the assay plates using a Flying Reagent Dispenser. After 30 min incubation at room temperature, the luminescence intensity in the plates was measured using a ViewLux plate reader.

SMILES	outcome	AC50
CC1(C)CC(N)CC(C)(CN)C1 (stereo not given)	inactive	–
CN(C)C	inactive	–
CCCCOC(=O)C(C)OC(=O)CCC (stereo not given)	inactive	–
C=CC(C)(CCC=C(C)C)OC(=O)CC (stereo not given)	inactive	–
Cc1ccc(C(C)(C)O)cc1	inactive	–
CCCO	inactive	–
CCCCCCCCCOS(=O)(=O)O	inactive	–
CCCCCCCCCCCCN1CCOCC1	inactive	–
Nc1ccn([C@H]2CC[C@@H](CO)O2)c(=O)n1	inactive	–
CCCCCCCCCCCCS	inactive	–
CCCCCCCCCCCCCCCCCC(=O)OCCCCCCCCCCCCCC(C)C	inactive	–
CCC(C)(C)c1cc(O)c(C(C)(C)CC)cc1O	inactive	–
C=C(C)C(=O)OCCN(C)C	inactive	–
O=[N+]([O-])c1cc(N(CCO)CCO)ccc1NCCO	inactive	–
CC(C)N1C(=O)c2ccccc2C1=O	inactive	–
CCC(C)COC(=O)CC(C)C (stereo not given)	inactive	–
CCCCC(CC)COC(=O)COc1ccc(Cl)cc1C (stereo not given)	inactive	–
CCOC(=O)C=Cc1ccccc1	inactive	–
CC(C)=CCCC(C)=CC(=O)O	inactive	–
CCC(C)C1CCCCC1=O (stereo not given)	inactive	–

SMILES	outcome	AC50
C1=COCCC1	inactive	–
CCCCCCCC1CCCC1=O (stereo not given)	inactive	–
CCC(=O)OC(C)(C)C1CC=C(C)CC1 (stereo not given)	inactive	–
Cc1ccncc1	inactive	–
CC(O)COCC(C)O (stereo not given)	inactive	–
CCCCOCCOCCO	inactive	–
COc1ccc2[nH]cc(CCNC(C)=O)c2c1	inactive	–
CC(C)COC(=O)c1ccccc1	inactive	–
CCC(C)(C)C1CCC(=O)CC1	inactive	–
CC(C)OB(OC(C)C)OC(C)C	inactive	–
CC(C)COC(=O)c1ccccc1O	inactive	–
C=CCS(=O)(=O)O	inactive	–
CC(CCO)CC(C)(C)C (stereo not given)	inactive	–
c1ccc(Cc2ccccc2)cc1	inactive	–
CC1=CC(=O)[C@H]2C[C@@H]1C2(C)C	inactive	–
CCCCCCC(O)CCOC(C)=O (stereo not given)	inactive	–
O=S1(=O)CC(Cl)(Cl)C(Cl)(Cl)C1	–	6.87 µM (active)
C=CCOC(=O)/C=C\C(=O)OCC=C	inactive	–
CCCC(O)C(CC)CO (stereo not given)	inactive	–
NCCCOCCOCCOCCCN	inactive	–
